High-throughput results as filed in PubChem BioAssay.
In the library only some 3.8% were active in any assay of this set; here they are far more common.
FAS TE block: FAS thioesterase (human) inhibition. P49327. recombinant FAS-TE, OMFH fluorogenic substrate, fluorescence endpoint. inhibition, % at 15 µM. 360,000 tested, 0.67% active. AID 602261;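 active means compounds whose normalised, plate-corrected inhibition of enzyme fluorescence in the single-dose primary screen is 50% or more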;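 further: 0% = DMSO with enzyme and 100% = substrate without enzyme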
Yeast superoxide: caloric restriction mimetics inhibiting age-related superoxide in yeast; S. cerevisiae aged cells, superoxide DHE fluorescence; stronger effect = lower value; superoxide response (% of plate mean), % at 10 µM; 330,000 tested, 0.18% active;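 active means superoxide response under a set limit, about three screen SD below normal, cut at about 65% in these data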;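 further: yeast aged for seven days with compound at 30 °C before DHE staining; 100% = average MFI of all compound-treated wells on the plate with controls excluded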
Cardio protect: protects H9c2 cardiomyocytes from peroxide injury; H2O2 injury protection, ATPLite, 2 h; protection from H2O2 cell death, % at 20 µM; 360,000 tested, 0.63% active; AID 588492;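 active means compounds giving at least 50% protection of heart cells from peroxide-induced death in the single-dose screen, raw or plate-pattern-corrected value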;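 further: 0% = DMSO wells with peroxide and 100% = DMSO wells without peroxide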
aDG glyco up: increases alpha dystroglycan glycosylation | 360,000 tested, 0.22% active | Pro5-aDG cells, alpha-DG glycosylation AlphaScreen (IIH6); 0% Pro5, 100% B10-LARGE cell signal | activation, % at 10 µM;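 active means activation of at least 8% versus controls, or a plate z-score of at least 8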;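 further: Pro5 are CHO cells carrying HIG-tagged alpha-DG that lacks glycosylation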
MPTP inh: inhibitors of mitochondrial permeability transition pore; isolated mouse mitochondria, Ca2+ swelling absorbance, 30 min; inhibition, % at 10 µM; 360,000 tested, 1.4% active;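 active means inhibition of 50% or more, scaled per plate between neutral and stimulator controls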;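 further: 0% = DMSO wells given calcium and 100% = 1 mM EGTA wells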
SUMO Mot1 rescue: inhibitors of SUMOylation pathway: yeast Mot1-301 growth rescue; 320,000 tested, 1% active; growth rescue, % at 18.8 µM; S. cerevisiae Mot1-301 growth rescue, ATP luminescence, 38.5C; percent above DMSO median, 100 means doubled;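 active means every valid replicate shows activation above 250% relative to neutral control wells; inactive means the rest, any valid replicate at or below 250%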;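 further: OY570 slx delta 5 strain wells were the positive control but not used for scaling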
MPTP counter: membrane potential counter-screen of mitochondrial pore inhibitors | shares compounds with MPTP inh | isolated mitochondria, Rhodamine 123 fluorescence | inhibition, % at 10 µM | 5,000 tested, 78% active | AID 624504; in the data active means inhibition above about 22%;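 further: 0% = DMSO vehicle and 100% = positive control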
* = called active by the depositor; / = not tested or not shown.

SMILES	FAS TE block	Yeast superoxide	Cardio protect	aDG glyco up	MPTP inh	SUMO Mot1 rescue	MPTP counter
COC(=O)c1cccc(NC(=O)Nc2ccc(Cl)cc2)c1	-2	96	-13	0	77*	4	92*
COc1ccc(-c2csc(N3CCN(S(=O)(=O)c4ccc5c(c4)NC(=O)CO5)CC3)n2)cc1	26	96	-8	3	2	3	/
Cc1cc(C)c(NC(=S)NC(NC(=O)c2ccccc2)C(Cl)(Cl)Cl)c(C)c1 (stereo not given)	14	89	-10	1	76*	-11	84*
COCCCNCCCCOc1ccc(OCc2ccccc2)cc1	-9	73	3	4	3	-10	/
COc1ccc(-c2[nH]c(-c3ccc4c(c3)OCO4)nc2-c2ccccc2)cc1	31	106	-36	2	95*	18	70*
Clc1ccc2c(N/N=C/c3ccccc3Br)ccnc2c1	-6	91	-15	0	57*	-5	99*
Cn1nc(CC(=O)Nc2cccc3ncccc23)c2ccccc2c1=O	-3	97	-21	1	86*	/	25*
CCOC(=O)C1(CCc2ccccc2)CCN(Cc2c(O)cccc2OC)CC1	-54	118	-22	0	62*	177	88*
CCN(C(=O)CSc1nc2ccccc2c(=O)n1-c1ccc(C)cc1)C1CCS(=O)(=O)C1 (stereo not given)	2	106	3	0	-3	4	/
COc1ccc(CCC(=O)Nc2ccc(C)c([N+](=O)[O-])c2)cc1	4	96	0	1	0	8	/
O=C(NCCN1CCOCC1)c1cc(-c2ccccc2)nc2ccccc12	-7	/	4	0	0	/	/
O=[N+]([O-])c1cc(C(F)(F)F)cc([N+](=O)[O-])c1NCCNC(=S)Nc1cccc(F)c1	27	119	-14	0	90*	-4	78*
O=[N+]([O-])c1ccc(-c2nc3ccc([N+](=O)[O-])cc3[nH]2)cc1	12	97	-20	1	105*	5	92*
Nc1ccn([C@@H]2O[C@H](CNCc3cnc(N4CCOCC4)s3)[C@@H](O)[C@H]2O)c(=O)n1	-4	/	5	0	-1	/	/
CCCCn1c(N)c(N(CC(C)C)C(=O)CCN2C(=O)C3CC=CCC3C2=O)c(=O)[nH]c1=O (stereo not given)	-4	/	-3	0	0	/	/
COc1ccc(Cl)cc1N(C(=O)Nc1cccc(Cl)c1)C1=NCC(C)S1 (stereo not given)	17	93	-8	1	92*	-9	89*
CCN1CCN(c2sc(S(=O)(=O)CC)nc2S(=O)(=O)c2ccc(Cl)cc2)CC1	3	/	2	0	-1	/	/
COC(=O)CSc1nnc(C)c(=O)[nH]1	-8	78	24	0	-5	1	/
O=C(Nc1ccccc1)Nc1nnc(Cc2ccc([N+](=O)[O-])cc2)s1	0	104	-17	0	93*	-8	89*
CCCCCCCCC(=O)NC(NC(=S)N1CCOCC1)C(Cl)(Cl)Cl (stereo not given)	25	104	-18	0	88*	104	86*
CCc1c(C(=O)Nc2ccc(OC)c(Cl)c2)[nH]c(C)c1C(C)=O	-1	97	-14	0	88*	-1	95*
Cc1ccc(C(=O)Nc2cccc(C(=O)NC3CCCCC3)c2)cc1	2	105	-6	1	-1	3	/
COc1cccc(NC(=O)Nc2cc(Cl)ccc2C)c1	9	105	-8	1	92*	15	82*
S=C(Nc1ccccc1Oc1ccccc1)NC1CCCC1	7	102	-1	1	0	/	/
O=Nc1c(O)[nH]c2ccc(F)cc12	-41	106	-3	0	-1	-13	/
CCCn1nc([N+](=O)[O-])c(C(C#N)c2nc3ccccc3s2)c(Cl)c1=O (stereo not given)	26	137	-18	0	112*	-26	46*
C[C@H]1CN([C@@H](C)CO)C(=O)Cc2cc(NC(=O)CCC(F)(F)F)ccc2O[C@H]1CN(C)Cc1ccc(C(F)(F)F)cc1	10	90	-2	0	-1	-12	/
O=C(c1ccc(F)cc1)c1cnc(Nc2ccccc2)s1	2	97	-15	0	0	4	/
O=C(Nc1ccc(Oc2ccccc2)cc1)c1csc([C@H]2C[C@H](O)[C@@H](CO)O2)n1	-12	/	-33	0	81*	/	74*
